CRFR2-BP antag – CRF-BP/CRF-R2 complex antagonism | AID 588475 | inhibition, % at 11.8 µM | hit rate 0.59% among 350,000 | HEK293 CRF-R2/CRF-BP, CRF-induced calcium fluorescence;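 active = inhibition of the ligand-induced calcium signal above about 50% at the single tested concentration, limit read from the data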
FAS-TE inh – FAS thioesterase (human) inhibition. hit rate 0.67% among 360,000. P49327. inhibition, % at 15 µM. recombinant FAS-TE, OMFH fluorogenic substrate, fluorescence endpoint;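 active = compounds whose normalised, plate-corrected inhibition of enzyme fluorescence in the single-dose primary screen is 50% or more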;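 also: 0% = DMSO with enzyme and 100% = substrate without enzyme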
PfG6PD inh – PfG6PD (Plasmodium falciparum) enzyme inhibition; inhibition, % at 20 µM; hit rate 0.78% among 350,000; AID 504690; PfGluPho enzyme, NADPH resazurin-diaphorase fluorescence;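 active = inhibition reaching at least a set limit at 20 µM in the primary screen, cut at about 59% in these data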;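 also: 0% = DMSO wells with substrate and 100% = DMSO wells lacking glucose-6-phosphate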
H9c2 protect – protects H9c2 cardiomyocytes from peroxide injury | H2O2 injury protection, ATPLite, 2 h | protection from H2O2 cell death, % at 20 µM | hit rate 0.63% among 360,000;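 active = compounds giving at least 50% protection of heart cells from peroxide-induced death in the single-dose screen, raw or plate-pattern-corrected value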;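 also: 0% = DMSO wells with peroxide and 100% = DMSO wells without peroxide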
CRFR2-BP ag – agonists of human CRF-binding protein/CRF-R2 receptor complex; HEK293 CRF-R2/CRF-BP, calcium dye fluorescence (FLIPR); percent of saturating CRF peptide response; hit rate 0.46% among 350,000; activation, % at 13.2 µM; AID 588473;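 active = activation of at least 50%, plus an integration ratio under a set limit after plate pattern correction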;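 also: plate controls were neutral control wells without compound for no effect and CRF at EC100 for full effect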
aDG glyco up – alpha-DG glycosylation activation | activation, % at 10 µM | hit rate 0.22% among 360,000 | AID 624168 | Pro5-aDG cells, alpha-DG glycosylation AlphaScreen (IIH6); 0% Pro5, 100% B10-LARGE cell signal;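 active = activation of at least 8% versus controls, or a plate z-score of at least 8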;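 also: Pro5 are CHO cells carrying HIG-tagged alpha-DG that lacks glycosylation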
Starred values were filed as active, the others as inactive; nt = no result shown. Shown are actives, neighbours in structure and some others; about 3.2% of the full set was active somewhere.

SMILES	CRFR2-BP antag	FAS-TE inh	PfG6PD inh	H9c2 protect	CRFR2-BP ag	aDG glyco up
CCOC(=O)c1sc(NC(=O)CSc2n[nH]c(-c3ccccc3)n2)c(C#N)c1C	0.4	-6.3	62.0*	-39.4	20.1	0.4
Cc1ccc(S(=O)(=O)c2nnn3c2nc(NC2CCN(Cc4ccccc4)CC2)c2ccccc23)cc1C	-10.6	86.1*	-1.7	-1.3	-0.2	0.2
O=C1C=C(Nc2ccccc2O)c2ccccc2C1=O	15.9	22.9	-4.8	-16.2	4.8	12.5*
Cc1cc(=O)oc2c1ccc1oc(/C(=N/O)c3ccccc3)c(C)c12	117.6*	-4.5	18.0	-2.3	-0.5	0.0
COc1ccc(NC(=O)c2c(C)noc2C(C)C)cc1S(=O)(=O)N1CCCCC1	9.4	-2.1	10.8	3.6	1.2	-0.3
NS(=O)(=O)c1ccc(CCNC(=O)c2ccccc2[N+](=O)[O-])cc1	9.9	-10.8	-5.5	11.3	-2.4	-0.2
Cc1cc(C)c(C(=O)CC(=O)c2ccccc2Cl)c(O)c1	7.5	11.7	-15.1	50.6*	-2.1	1.1
CCc1cccc(NC(=S)N(CCCN2CCOCC2)C(C)c2cc3cccc(OC)c3o2)c1 (stereo unspecified)	76.5*	25.7	16.2	7.9	-1.5	0.3
CC1Oc2cc3oc4c(O)c(O)ccc4c(=O)c3c(O)c2C1(C)C (stereo unspecified)	-10.7	52.3*	9.6	-5.2	0.6	0.2
c1ccc(C(=C2CCCO2)c2ccccc2)cc1	25.5	15.0	-1.2	-1.0	-0.7	0.1
Cc1cccc(N2CCN(C(=O)CCc3nc4ccccc4c(=O)[nH]3)CC2)c1C	74.3*	-2.6	14.5	50.5*	-4.8	0.6
CCCCNc1nc2c(S(=O)(=O)c3ccccc3)nnn2c2ccccc12	-15.1	-2.0	-14.2	1.8	3.6	-0.1
COc1cc(/C=N/NC(=O)c2cccnc2)ccc1OCC(=O)Nc1ccccc1Cl	9.8	0.5	11.7	51.4*	-1.0	0.8
COc1ccc(C2/C=C\CN(C(=O)c3ccc(C)cc3)[C@H](Cc3ccccc3)C(=O)N2Cc2ccc(F)cc2)cc1 (stereo partly specified)	1.4	38.8	-4.4	85.2*	6.8	0.6
O=S(=O)(c1cccs1)N1CN(Cc2ccccc2)c2nc3ccccc3nc21	-11.6	4.2	39.9	-22.3	4.8	1.1
CCS(=O)(=O)Nc1ccc(-c2nc3cccnc3s2)cc1	-15.1	0.7	-9.7	-4.7	89.0*	0.4
COc1ccc(CN(CC(=O)NCc2ccccc2)C(=O)CCC(=O)Nc2ccccn2)cc1	-12.9	-3.0	-9.9	2.2	-0.2	0.0
CCC(C)c1ccccc1NC(=O)COC(=O)c1ccc(C)c(NC(=O)c2ccco2)c1 (stereo unspecified)	-9.1	5.5	8.4	1.0	-1.2	-0.2
O=C(O)C(Cc1ccccc1)N1C(=O)/C(=C/c2cccnc2)SC1=S (stereo unspecified)	10.6	1.6	3.5	-2.0	-0.7	-0.1
O=C(O)C1CCCCC1C(=O)Nc1cccc(Cl)c1Cl (stereo unspecified)	6.2	-5.1	-11.9	6.7	-1.2	-0.3
Cc1cc(C)nc(SCCC(=O)Nc2ccccc2)n1	15.8	-7.6	7.5	-2.2	2.5	-0.4
O=c1c(/C=C(\O)c2ccccc2)nc2ccccc2n1-c1ccccc1	-79.8	-38.1	10.4	3.0	155.9*	0.0
CCC1OC(=O)C(C)C(OC2C[C@@](C)(OC)C(O)C(C)O2)C(C)C(O[C@@H]2OC(C)CC(N(C)C)C2O)[C@](C)(O)CC(C)C(=NOCOCCOC)C(C)C(O)[C@]1(C)O (stereo partly specified)	89.2*	-3.9	-2.4	4.6	-0.9	0.2
CCCC(c1nnnn1CS(=O)(=O)c1ccc(C)cc1)N1CCN(C2CCCC2)CC1 (stereo unspecified)	-11.0	-5.4	-6.8	5.6	0.0	0.1
CCC/C(=N\NC(=O)C1CC1)c1ccccc1	65.4*	-2.1	8.2	-2.8	-1.6	-0.1
SMILES	CRFR2-BP antag	FAS-TE inh	PfG6PD inh	H9c2 protect	CRFR2-BP ag	aDG glyco up
CCc1nc2ccc(C(=O)Nc3cc(-c4ccccc4)ccc3OC)cn2c1N(C)Cc1nccs1	nt	18.2	nt	75.3*	nt	0.0
O=[N+]([O-])c1cc(Cc2ccccc2)cc(C=Nc2ccc(N3CCOCC3)cc2)c1O	-17.5	1.8	37.7	85.5*	-2.0	0.3
CCOc1ccccc1C(=O)N1CCN(c2cccc(Cl)c2)CC1	-39.4	-1.6	9.2	-2.5	-0.6	0.0
COc1ccc(C)cc1NC(=O)c1ccoc1C	5.3	1.6	13.5	-5.4	-0.2	0.3
C=CCNC(=O)c1ccc(Cn2cc(C(F)(F)F)ccc2=O)cc1	10.2	-1.4	-7.1	1.7	-1.3	-0.5
COc1ccc(/C=C/C(=O)c2ccccc2O)cc1CN1CCOCC1	12.4	7.9	6.9	83.5*	1.1	-0.4
CCCCCCCC(=O)N/N=C/c1cccnc1	-9.0	-4.0	5.0	-2.8	1.8	4.2
O=C(N/N=C/c1cc([N+](=O)[O-])ccc1O)c1cc(-c2ccccc2)nc2ccccc12	6.4	36.4	-42.2	17.0	-1.1	0.1
COc1cc2cc3c(N)c(C(=O)NCc4ccco4)sc3nc2cc1OC	6.5	-2.7	37.2	58.3*	0.6	0.3
Clc1ccc(-c2ccc(C=Nc3ccc(N4CCOCC4)cc3)o2)c(Cl)c1	-329.9	6.5	17.2	1.9	210.4*	-0.1
Oc1ccc(N=Nc2cccc(C(F)(F)F)c2)cc1C=Nc1ccc(N2CCOCC2)cc1	27.9	23.4	5.3	75.7*	-2.3	-0.4
Cc1cccc(-c2nc(CS(=O)CC(=O)N3CC(C)CC(C)C3)c(C)o2)c1 (stereo unspecified)	54.9*	1.4	-8.1	-2.8	-0.6	0.0
c1ccc(-c2cnn3c(-c4ccccc4)c(-c4ccccc4)nc3n2)cc1	-202.3	-130.1	5.2	-1.4	219.5*	1.1
CCOc1ccc(N2CC(C(=O)Nc3ccccc3C(=O)N3CCOCC3)CC2=O)cc1 (stereo unspecified)	1.3	-1.2	8.8	4.8	-1.8	0.0
CCOC(=O)/C(=C/C=C1\Sc2ccccc2N1CC)C(C)=O	-233.2	-46.8	36.8	-9.8	237.5*	0.2
CC(C)(C)OC(=O)NCC12C=CC(O1)C1C(=O)N(Cc3ccccc3)C(=O)C12 (stereo unspecified)	-6.3	-2.3	11.0	80.4*	0.2	-0.2
COc1ccc(OC)c(CCNC(=O)CN2C(=O)COc3ccc(S(=O)(=O)N4CCOCC4)cc32)c1	11.6	-1.2	-12.0	1.1	-1.6	0.8
COc1cc(/C=C2\SC(=S)N(NS(=O)(=O)c3ccc(C)cc3)C2=O)ccc1O	-34.0	-3.5	-76.2	-2.2	59.0*	-0.1
CCN(CC)c1cc(Cl)c2nonc2c1N	-13.6	6.9	25.2	3.8	0.1	0.0

Assay outcomes deposited in PubChem by Sanford-Burnham Center for Chemical Genomics.
